Screening data deposited in PubChem BioAssay by The Scripps Research Institute Molecular Screening Center.
Most compounds without a hit are left out; they make up all but 4.8% or so of the library.
DAX1 inh-1: DAX1 (NR0B1) inhibitors, primary screen, cell-based, HEK293, Gal4-DAX1, luciferase luminescence; Nuclear receptor subfamily 0 group B member 1 (Homo sapiens), P51843; HEK293 Gal4-DAX1 luciferase reporter; inhibition, % at 6.75 µM; 340,000 compounds, 0.99% hits; AID 504766, 2011;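 active = inhibition above the mean over all tested compounds plus 3 SD, cut at about 4.2% in these data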;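 also: inhibition shows as a rise in luminescence from relieved DAX1 repression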
Target sequence (P51843 207-470 limits assumed): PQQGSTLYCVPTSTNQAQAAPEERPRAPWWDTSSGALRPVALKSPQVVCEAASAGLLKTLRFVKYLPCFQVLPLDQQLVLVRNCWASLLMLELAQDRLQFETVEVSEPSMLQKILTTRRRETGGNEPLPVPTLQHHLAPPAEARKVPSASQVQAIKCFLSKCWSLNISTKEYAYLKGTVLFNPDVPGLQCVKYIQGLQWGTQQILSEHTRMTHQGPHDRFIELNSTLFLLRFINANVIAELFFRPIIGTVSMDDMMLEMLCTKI
hgDAF-12 ag: H. glycines DAF-12 receptor agonists, primary screen, cell-based, luminescence, HEK293, GAL4 fusion, UAS-luciferase. Nuclear hormone receptor DAF-12 (Heterodera glycines), GAL4 fusion. activation, % at 6.8 µM. HEK293 GAL4-hgDAF12 UAS-luciferase reporter, agonist luminescence; normalized to butyrate control. 370,000 compounds, 1.8% hits. AID 687014, 2013;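 active = activation above a cutoff set at the mean of all screened compounds plus 3 SD, cut at about 10% in these data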
SMARCA2 act: SMARCA2 (BRM) function activators, primary screen, cell-based, luminescence, high throughput; MG213 cells, MMTV-luciferase reporter, dexamethasone, overnight; activation, % at 9.1 µM; 370,000 compounds, 1% hits; in the data active = activation above about 7.8%
hcDAF12 agonist: H. contortus DAF-12 nuclear receptor activators, primary screen, cell-based, luminescence, HEK293, lit1-tk-luc reporter | 370,000 compounds, 1.4% hits | activation, % at 6.8 µM | AID 652067, 2013 | HEK293 hcDAF-12 lit1-tk-luc reporter; 0% DMSO, 100% Δ7-dafachronic acid;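 active = activation above the mean of all tested compounds plus 3 SD, cut at about 5.5% in these data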
ssDAF12 agonist: S. stercoralis DAF-12 nuclear receptor activators, primary screen, cell-based, luminescence, HEK293, GRIP1 co-expression, lit1-tk-luc; Nuclear hormone receptor DAF-12 (Strongyloides stercoralis); HEK293 ssDAF-12/GRIP1 lit1-tk-luc reporter; % of 3 µM dafachronic acid response; activation, % at 6.8 µM; 370,000 compounds, 1% hits; AID 652126, 2013;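 active = activation above the mean over all tested compounds plus 3 SD, cut at about 0.9% in these data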
DAX1 inh-2: DAX1 (NR0B1) inhibitors on StAR promoter, primary screen, cell-based, luminescence, SF-1 (NR5A1), full-length DAX-1; 370,000 compounds, 1.1% hits; HEK293T StAR-luciferase reporter, SF-1/DAX-1 repression relief; inhibition, % at 6.8 µM;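 active = inhibition above the mean over all tested compounds plus 3 SD, cut at about 3.6% in these data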;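 also: higher inhibition means more luminescence from relief of DAX-1 repression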
SMARCA2 conf: SMARCA2 (BRM) function activators, confirmation, cell-based, luminescence, triplicate; shares compounds with SMARCA2 act; MG213 cells, MMTV-luciferase with dexamethasone, overnight; MG213 cells expressing E1A, Rb sequestered; DMSO wells 0%, reference activator 100%; activation, % at 9.1 µM; 3,500 compounds, 30% hits; AID 652260, 2013;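 active = activation above its plate's cutoff, the mean activation of tested wells plus 3 SD, cut at about 7.9% in these data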
GAL4-VP16 Luc: GAL4-VP16 luciferase reporter activation, counter-screen for SMARCA2 (BRM) activator project, cell-based, pG5luc, luminescence, high throughput; activation, % at 9.1 µM; AID 686939, 2013; 3,500 compounds, 41% hits; shares compounds with SMARCA2 act; HEK293 GAL4-VP16 pG5luc reporter; scaled: DMSO wells 0%, SAHA wells 100%;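 active = activation above the solvent-only control well mean plus 3 SD, averaged across control plates, cut at about 5.2% in these data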
A number is an active result; - = inactive; . = no result shown.

SMILES	DAX1 inh-1	hgDAF-12 ag	SMARCA2 act	hcDAF12 agonist	ssDAF12 agonist	DAX1 inh-2	SMARCA2 conf	GAL4-VP16 Luc
COC(=O)[C@]12C[C@H](CC(=O)N3CCC(c4ccccc4)CC3)C(=O)N(Cc3cccc4ccccc34)C1=C[C@H](C(C)C)O[C@@H]2C1CC1	.	-	-	-	-	-	.	.
COC(=O)c1c(NC(=O)Cc2ccccc2)sc2c1CC(C)(C)NC2(C)C	-	-	12	-	-	-	-	-
CN(C)CCC(=O)c1ccc2c(c1)OCO2	-	-	-	-	-	-	.	.
O=C(NCCc1nc2ccccc2n1C/C=C/c1ccccc1)C1CCCCC1	.	-	.	-	-	.	.	.
CCN(CC)CCNc1ccc(CO)c2oc3cc(Cl)ccc3c(=O)c12	-	-	18	-	-	-	29	-
COc1cccc(C(=O)N[C@H](C(=O)N2CCC[C@H]2C(=O)NCc2ccccc2)c2ccccc2)c1	.	-	-	-	-	-	.	.
CC(=O)NC(CC(=O)NC1CCCc2ccccc21)c1ccccc1 (configuration not stated)	-	-	8.0	-	-	-	-	-
COc1ccc(Nc2cccccc2=O)cc1	-	-	-	-	-	-	.	.
Nc1nc2c(ncn2[C@@H]2O[C@H](C(=O)NCC3CCCCC3)[C@@H](O)[C@H]2O)c(=O)[nH]1	.	-	-	-	-	-	.	.
O=C(Oc1cccc(-c2cnc3ccccc3n2)c1)c1ccco1	-	-	10	6.5	-	-	8.7	13
COc1cc(Cl)ccc1OCc1cc(C(=O)N(C)C2CCOC2)no1 (configuration not stated)	-	-	8.7	-	-	-	-	-
O=C(COc1ccc(F)cc1)N1CCC(c2ccccc2)C1 (configuration not stated)	-	-	8.4	-	-	-	-	7.9
Clc1ccc(CN2CCN(N=Cc3ccncc3)CC2)cc1	.	-	-	-	-	-	.	.
CC1(C)OC(=O)C2=C(CC(CCc3ccccc3)OC2CCc2ccccc2)O1 (configuration not stated)	.	-	-	-	-	-	.	.
O=C(N/N=C/c1ccc2c(c1)OCO2)c1ccc2c(c1)OCCO2	-	13	10	-	-	-	-	-
CC1CCCC(C)N1CCCNC(=O)c1ccc2nc(N3CCOCC3)sc2c1 (configuration not stated)	-	-	-	-	-	-	.	.
O=C1Nc2ccccc2S/C1=C/c1cccs1	-	-	10	-	1.3	-	-	-
CC(=O)Nc1cccc(-c2cc(NC(C)=O)c3ncc(-c4cccc(C(C)=O)c4)n3c2)c1	.	-	8.9	-	-	-	-	-
Cc1ccc(NC(=O)C2CC(=O)N(C(C)C)C2)cc1Cl (configuration not stated)	-	-	8.3	-	-	-	-	-
CC(C)(C)c1ccc(S(=O)(=O)NCC2CCN(C(=O)C(=O)c3cccs3)CC2)cc1	.	-	-	-	-	-	.	.
CC(C)(C)C(=O)N1CCN(c2ccc(NC(=O)c3ccc([N+](=O)[O-])o3)cc2)CC1	-	-	9.8	-	-	-	-	-
COc1cc(/C=N/n2cnnc2)ccc1OCc1ccccc1	-	-	8.1	-	-	-	-	-
Cc1cccnc1NC(=O)CNC(=O)c1sc2ccccc2c1Cl	-	-	-	-	-	-	.	.
C=CCN(CC=C)C(=S)NC(=O)c1ccc(-c2ccccc2)cc1	-	-	8.0	-	-	-	-	-
Cc1cc(O)c(NC(=O)c2ccco2)cc1C	-	-	8.9	-	-	-	-	-
SMILES	DAX1 inh-1	hgDAF-12 ag	SMARCA2 act	hcDAF12 agonist	ssDAF12 agonist	DAX1 inh-2	SMARCA2 conf	GAL4-VP16 Luc
O=C(NC(=S)Nc1cccc(O)c1)C1CCCCC1	-	-	8.2	-	-	-	-	6.2
COc1ccc(C2C(C(=O)N3CCN(c4ccccn4)CC3)CCC(=O)N2c2cc(OC)c(OC)c(OC)c2)cc1 (configuration not stated)	-	-	8.0	-	-	-	-	-
O=C(O)c1ccccc1N/N=C\c1ccnc2ccccc12	-	12	8.0	6.4	-	-	-	-
COC(=O)[C@]12C[C@H](CC(=O)NCc3cccc(C(F)(F)F)c3)C(=O)N(Cc3ccc(Cl)cc3Cl)C1=C[C@H](C1CCCC1)O[C@@H]2C	.	-	-	-	-	-	.	.
CCC(CC)c1nnc(NC(=O)c2cc(-c3ccccc3)nc3ccccc23)s1	-	-	-	-	-	-	.	.
Cc1ccsc1/C=C1\SC(N)=NC1=O	-	-	-	-	-	-	.	.
COC(=O)CCC(=O)N1CCC(Oc2cccc(C(=O)NCc3ccccn3)c2)CC1	-	-	8.3	-	-	-	-	-
CC1(N=Cc2cc(Cl)ccc2O)COP(=O)(Nc2ccccc2)OC1 (configuration not stated)	-	-	8.2	-	-	-	-	-
CCCN1CCN(CCCNC(=O)c2ccc3nc(N4CCCCC4)sc3c2)CC1	-	-	13	-	-	4.4	14	13
COC(=O)C1=C(C)N(Cc2ccccc2C(F)(F)F)C(=NCc2ccc(C(F)(F)F)cc2)NC1c1ccccc1 (configuration not stated)	.	-	-	-	-	-	.	.
CCOC(=O)C1=C(C(=O)OCC)C2N(Cc3ccc(C#N)cc3)c3ccccc3[C@@]23C[C@@H](C(=O)OC)N(S(=O)(=O)c2ccc(OC)cc2)C3=N1 (some centres not stated)	.	-	-	-	-	-	.	.
CN(C)Cc1ccc(CNC(=O)c2ccc(Cl)c(S(=O)(=O)NC3CC3)c2)cc1	-	-	9.0	-	-	-	-	-
C=CCN(C(=O)c1csnn1)C(C(=O)NCc1ccc(F)cc1)c1sccc1C (configuration not stated)	-	-	8.0	-	-	-	-	-
Cc1ccc2nc(SCC(=O)Nc3ccc(F)c([N+](=O)[O-])c3)[nH]c2c1	-	-	-	-	-	-	.	.
O=C(NC(Cc1c[nH]c2ccccc12)C(=O)O)OCC1c2ccccc2-c2ccccc21 (configuration not stated)	.	-	-	-	-	-	.	.
Cc1ccc(-c2c(NC(=O)c3cccc(C)c3)nc3ncccn23)cc1	.	-	-	-	-	-	.	.
CC(C1=CCCCC1)c1cnn(C)c1 (configuration not stated)	.	-	9.4	-	-	-	-	-
CCCCCn1c(C)c(CC(=O)Nc2ccc(Oc3cccnc3)c(C)c2)c2ccccc21	.	-	-	-	-	-	.	.
COC(=O)C1=C(C)N(C)C(=NCc2cccc(C(F)(F)F)c2)NC1c1cccc(Cl)c1 (configuration not stated)	.	-	-	-	-	-	.	.
